The source made the active and inactive calls. The calls were made as follows: active = hit-call score of the fitted dose curve at least 0.9, where 1 is the maximum; inactive = score below 0.9.

The values that follow come from PubChem BioAssay (EPA / NIEHS).

Experiment [1] in a line: CEETOX_H295R_PROG: CeeTox H295R High-throughput Steroidogenesis Assay for Progesterone (PROG) (AID 2283442).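 As to AC50: human H295R adrenal cells primed with 10 µM forskolin before dosing; progesterone secreted into medium by H295R cells measured by HPLC-MS/MS.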 Particulars: actives raise or lower the signal. The procedure, abridged:
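Steps: seed H295R cells and let them adhere overnight; prime 48 h with 10 uM forskolin; dose with compound in DMSO at 0.1% final for 48 h; extract medium steroids with MTBE; measure progesterone by LC-MS/MS. MTT viability was run in the same wells.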

Read-out in experiment [2]: Tumor necrosis factor receptor superfamily member 6 (Homo sapiens) (UniProt P25445)
The experiment in a line: LTEA_HepaRG_FAS: Life Technologies and Expression Analysis (LTEA) Assay for Fas cell surface death receptor (FAS) using HepaRG (AID 2283447). The note with it: mRNA level, 48 h; actives raise or lower the signal. In a few lines:
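FAS transcript level was measured by TaqMan qRT-PCR against three housekeeping genes after 48 h chemical exposure. Cells were HepaRG, 0.5% DMSO vehicle, with a top concentration of 100 uM and half-log dilutions over eight points, in duplicate.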

Read-out in experiment [3]: Fatty acid synthase (Homo sapiens) (UniProt P49327)
The experiment in a line: LTEA_HepaRG_FASN: Life Technologies and Expression Analysis (LTEA) Assay for Fatty Acid Synthase (FASN) using HepaRG (AID 2283448).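 As to AC50: differentiated human HepaRG liver cells in serum-free induction medium.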 Particulars: mRNA level, 48 h; actives raise or lower the signal. In a few lines: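 Cells were plated, cultured 48 h, switched to serum-free induction medium, then dosed in duplicate (max 100 uM, half-log dilutions, 0.5% DMSO) for 48 h. RNA was then isolated and FASN quantified by qRT-PCR.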

Read-out in experiment [4]: Cyclin Dependent Kinase Inhibitor 1A (CDKN1A), CDKN1A (gene 1026)
The experiment in a line: LTEA_HepaRG_CDKN1A: Life Technologies and Expression Analysis (LTEA) Assay for Cyclin Dependent Kinase Inhibitor 1A (CDKN1A) using HepaRG (AID 2283450). The note with it: mRNA level, 48 h; actives raise or lower the signal. The procedure, abridged: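 Read-out is CDKN1A mRNA by TaqMan qRT-PCR, normalized to three housekeeping genes and fitted in both directions against the DMSO baseline. Human HepaRG cells were treated 48 h with test chemicals up to 100 uM in half-log steps, 0.5% DMSO.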

Read-out in experiment [5]: Cyclin D1 (CCND1), CCND1 (gene 595)
The experiment can be described thus: LTEA_HepaRG_CCND1: Life Technologies and Expression Analysis (LTEA) Assay for Cyclin D1 (CCND1) using HepaRG (AID 2283451).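 As to AC50: differentiated human HepaRG liver cells in serum-free induction medium; TaqMan qRT-PCR transcript level normalised to ACTB GAPDH and POLR2A housekeeping genes.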 The note with it: mRNA level, 48 h; actives raise or lower the signal. The procedure, abridged:
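HepaRG plated 48 h, medium switched to serum-free induction medium, chemicals added in duplicate (top 100 uM, half-log steps, 0.5% DMSO) for 48 h, cells lysed, RNA measured by TaqMan qRT-PCR.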

Read-out in experiment [6]: catalase (CAT), CAT (gene 847)
The experiment can be described thus: LTEA_HepaRG_CAT: Life Technologies and Expression Analysis (LTEA) Assay for catalase (CAT) using HepaRG (AID 2283452). Particulars: mRNA level, 48 h; actives raise or lower the signal. In a few lines: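 Expression of CAT was quantified by TaqMan qRT-PCR with ACTB/GAPDH/POLR2A normalization after 48 h chemical exposure of HepaRG. Eight-point half-log series, top 100 uM, in 0.5% DMSO; gain or loss fitted against vehicle.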

Read-out in experiment [7]: flavin-containing dimethylaniline monooxygenases 3 (FMO3), FMO3 (gene 2328)
The experiment can be described thus: LTEA_HepaRG_FMO3: Life Technologies and Expression Analysis (LTEA) Assay for flavin-containing dimethylaniline monooxygenases 3 (FMO3) using HepaRG (AID 2283453).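 As to AC50: differentiated human HepaRG liver cells in serum-free induction medium.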 The note with it: mRNA level, 48 h; actives raise or lower the signal. In a few lines:
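FMO3 transcript quantified by TaqMan qRT-PCR against three housekeeping genes after 48 h chemical exposure of HepaRG cells. Eight-point half-log series, top 100 uM, 0.5% DMSO vehicle; phenobarbital 1mM induction control; up- or down-regulation fitted.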

Read-out in experiment [8]: Cytochrome P450 (CYP1A1), CYP1A1 (gene 1543)
The experiment can be described thus: LTEA_HepaRG_CYP1A1: Life Technologies and Expression Analysis (LTEA) Assay for Cytochrome P450 (CYP1A1) using HepaRG (AID 2283454). The note with it: mRNA level, 48 h; actives raise or lower the signal. The procedure, abridged: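 HepaRG, 48 h post-plating switched to serum-free induction medium; 8-pt conc-response (top 100 uM, half-log, 0.5% DMSO), duplicates, 48 h. Lysis in RLT, TaqMan qRT-PCR for CYP1A1; gain or loss vs DMSO.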

Read-out in experiment [9]: CFLAR gene, CFLAR (gene 8837)
The experiment in a line: LTEA_HepaRG_CFLAR: Life Technologies and Expression Analysis (LTEA) Assay for CFLAR gene using HepaRG (AID 2283455). Particulars: mRNA level, 48 h; actives raise or lower the signal. The procedure, abridged:
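Transcript level by qRT-PCR (normalized to ACTB, GAPDH and POLR2A) after 48 h chemical exposure of HepaRG cells, top concentration 100 uM with half-log steps, 0.5% DMSO vehicle, duplicates; fitted bidirectionally against DMSO baseline.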

Read-out in experiment [10]: Forkhead box O1 (FOXO1), FOXO1 (gene 2308)
The experiment can be described thus: LTEA_HepaRG_FOXO1: Life Technologies and Expression Analysis (LTEA) Assay for Forkhead box O1 (FOXO1) using HepaRG (AID 2283456). The note with it: mRNA level, 48 h; actives raise or lower the signal. In a few lines: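 FOXO1 transcript quantified by qRT-PCR after 48 h chemical exposure (top 100 uM, half-log steps, 0.5% DMSO) of HepaRG cells, housekeeping-normalized (ACTB/GAPDH/POLR2A). Changes fitted in both directions relative to vehicle.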

Experiment [11] is described as follows: CEETOX_H295R_TESTO: CeeTox H295R High-throughput Steroidogenesis Assay for Testosterone (TESTO) (AID 2283457).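 Also: cells exposed to chemicals for 48 h before medium collection.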 Particulars: actives raise or lower the signal. The procedure, abridged:
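H295R, passage ≤10, 48 h dosing; media extracted with MTBE → HPLC-MS/MS for testosterone; 7-pt standard curve sets LLOQ/ULOQ; bidirectional fit vs DMSO; MTT viability same wells.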

Read-out in experiment [12]: growth arrest and DNA damage 45 (GADD45A), GADD45A (gene 1647)
The experiment in a line: LTEA_HepaRG_GADD45A: Life Technologies and Expression Analysis (LTEA) Assay for growth arrest and DNA damage 45 (GADD45A) using HepaRG (AID 2283458). The note with it: mRNA level, 48 h; actives raise or lower the signal. The procedure, abridged:
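Transcript induction or loss, quantified by TaqMan qRT-PCR against three housekeeping genes, is the read-out. HepaRG cells received chemicals for 48 h across eight half-log concentrations from 100 uM in 0.5% DMSO; gain and loss fitted relative to DMSO.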

Read-out in experiment [13]: Forkhead box O3 (FOXO3), FOXO3 (gene 2309)
The experiment in a line: LTEA_HepaRG_FOXO3: Life Technologies and Expression Analysis (LTEA) Assay for Forkhead box O3 (FOXO3) using HepaRG (AID 2283459). The note with it: mRNA level, 48 h; actives raise or lower the signal. In a few lines:
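FOXO3 transcript measured by qRT-PCR (normalized to ACTB, GAPDH, POLR2A) after 48 h exposure of HepaRG cells in serum-free induction medium. Duplicates, eight half-log concentrations up to 100 uM, 0.5% DMSO; gain or loss fitted against DMSO.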

Read-out in experiment [14]: ABC Transporter (ABCB1), ABCB1 (gene 5243)
The experiment can be described thus: LTEA_HepaRG_ABCB1: Life Technologies and Expression Analysis (LTEA) Assay for ABC Transporter (ABCB1) using HepaRG (AID 2283460). Particulars: mRNA level, 48 h; actives raise or lower the signal. The procedure, abridged:
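ABCB1 transcript level measured by TaqMan qRT-PCR against three housekeeping genes after 48 h chemical exposure of differentiated HepaRG cells. Top concentration 100 uM, half-log steps, eight points, 0.5% DMSO vehicle; bidirectional fit relative to DMSO.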

Read-out in experiment [15]: growth arrest and DNA damage 45 (GADD45B), GADD45B (gene 4616)
The experiment can be described thus: LTEA_HepaRG_GADD45B: Life Technologies and Expression Analysis (LTEA) Assay for growth arrest and DNA damage 45 (GADD45B) using HepaRG (AID 2283461). The note with it: mRNA level, 48 h; actives raise or lower the signal. The procedure, abridged: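 HepaRG, ~100,000 cells/well, 48 h plating; serum-free induction medium; cpd 100 uM top, half-log x8, 0.5% DMSO, duplicate, 48 h; lysis in RLT, RNA isolation, qRT-PCR; norm ACTB/GAPDH/POLR2A; bidirectional fit vs DMSO.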

Read-out in experiment [16]: ABC Transporter (ABCC3), ABCC3 (gene 8714)
The experiment in a line: LTEA_HepaRG_ABCC3: Life Technologies and Expression Analysis (LTEA) Assay for ABC Transporter (ABCC3) using HepaRG (AID 2283462). Particulars: mRNA level, 48 h; actives raise or lower the signal. The procedure, abridged: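 Human HepaRG, 48 h dosing, 8-pt half-log series from 100 uM, 0.5% DMSO vehicle, duplicates. ABCC3 mRNA by TaqMan qRT-PCR, housekeeping-normalized; bidirectional curve fit vs DMSO.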

Read-out in experiment [17]: ABC Transporter (ABCB11), ABCB11 (gene 8647)
The experiment can be described thus: LTEA_HepaRG_ABCB11: Life Technologies and Expression Analysis (LTEA) Assay for ABC Transporter (ABCB11) using HepaRG (AID 2283463). The note with it: mRNA level, 48 h; actives raise or lower the signal. In a few lines: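 ABCB11 transcript levels quantified by TaqMan qRT-PCR against three housekeeping genes after 48 h chemical exposure of HepaRG cultures. Concentrations up to 100 uM in half-log steps, 0.5% DMSO vehicle; both induction and suppression scored.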

Read-out in experiment [18]: ABC Transporter (ABCC2), ABCC2 (gene 1244)
The experiment in a line: LTEA_HepaRG_ABCC2: Life Technologies and Expression Analysis (LTEA) Assay for ABC Transporter (ABCC2) using HepaRG (AID 2283464). Particulars: mRNA level, 48 h; actives raise or lower the signal. The procedure, abridged: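 HepaRG, 48 h post-plating; serum-free induction medium; cpd 8-pt, 100 uM top, half-log, 0.5% DMSO, duplicate, 48 h. Readout: ABCC2 mRNA by qRT-PCR, norm. ACTB/GAPDH/POLR2A. Bidirectional fit vs DMSO baseline.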

Read-out in experiment [19]: Broad substrate specificity ATP-binding cassette transporter ABCG2 (Homo sapiens) (UniProt Q9UNQ0)
The experiment in a line: LTEA_HepaRG_ABCG2: Life Technologies and Expression Analysis (LTEA) Assay for ABC Transporter (ABCG2) using HepaRG (AID 2283465). Particulars: mRNA level, 48 h; actives raise or lower the signal. In a few lines:
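ABCG2 transcript was quantified by TaqMan qRT-PCR against three housekeeping genes in HepaRG cells. Cells were treated in duplicate for 48 h across an 8-point half-log series up to 100 uM, with 0.5% DMSO vehicle. Gain or loss versus DMSO was fit.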

Read-out in experiment [20]: Cyclin D2 (CCND2), CCND2 (gene 894)
The experiment can be described thus: LTEA_HepaRG_CCND2: Life Technologies and Expression Analysis (LTEA) Assay for Cyclin D2 (CCND2) using HepaRG (AID 2283449). Particulars: mRNA level, 48 h; actives raise or lower the signal. The procedure, abridged: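 CCND2 transcript levels, quantified by qRT-PCR and normalised to three housekeeping genes, were fitted bidirectionally against 0.5% DMSO. HepaRG cultures were dosed 48 h in duplicate with an 8-point half-log series up to 100 uM.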

Broad substrate specificity ATP-binding cassette transporter ABCG2 (Homo sapiens), sequence (Q9UNQ0 whole entry, looked up): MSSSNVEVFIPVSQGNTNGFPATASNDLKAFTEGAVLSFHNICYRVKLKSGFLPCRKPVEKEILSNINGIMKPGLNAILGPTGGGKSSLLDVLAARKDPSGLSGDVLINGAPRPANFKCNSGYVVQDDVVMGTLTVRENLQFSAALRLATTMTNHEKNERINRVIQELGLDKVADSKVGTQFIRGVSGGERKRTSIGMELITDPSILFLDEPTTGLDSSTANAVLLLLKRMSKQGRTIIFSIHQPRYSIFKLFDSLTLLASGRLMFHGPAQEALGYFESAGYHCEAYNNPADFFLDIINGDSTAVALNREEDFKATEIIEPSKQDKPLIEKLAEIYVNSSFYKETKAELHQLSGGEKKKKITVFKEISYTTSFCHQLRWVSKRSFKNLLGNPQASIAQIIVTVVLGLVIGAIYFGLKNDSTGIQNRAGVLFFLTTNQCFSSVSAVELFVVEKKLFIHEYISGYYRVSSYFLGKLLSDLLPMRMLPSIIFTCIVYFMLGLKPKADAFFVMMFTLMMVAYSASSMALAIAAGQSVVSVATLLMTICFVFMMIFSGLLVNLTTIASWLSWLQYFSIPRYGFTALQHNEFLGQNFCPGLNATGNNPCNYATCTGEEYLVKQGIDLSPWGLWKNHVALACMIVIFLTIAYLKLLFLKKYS
Fatty acid synthase (Homo sapiens), sequence (P49327 whole entry, looked up): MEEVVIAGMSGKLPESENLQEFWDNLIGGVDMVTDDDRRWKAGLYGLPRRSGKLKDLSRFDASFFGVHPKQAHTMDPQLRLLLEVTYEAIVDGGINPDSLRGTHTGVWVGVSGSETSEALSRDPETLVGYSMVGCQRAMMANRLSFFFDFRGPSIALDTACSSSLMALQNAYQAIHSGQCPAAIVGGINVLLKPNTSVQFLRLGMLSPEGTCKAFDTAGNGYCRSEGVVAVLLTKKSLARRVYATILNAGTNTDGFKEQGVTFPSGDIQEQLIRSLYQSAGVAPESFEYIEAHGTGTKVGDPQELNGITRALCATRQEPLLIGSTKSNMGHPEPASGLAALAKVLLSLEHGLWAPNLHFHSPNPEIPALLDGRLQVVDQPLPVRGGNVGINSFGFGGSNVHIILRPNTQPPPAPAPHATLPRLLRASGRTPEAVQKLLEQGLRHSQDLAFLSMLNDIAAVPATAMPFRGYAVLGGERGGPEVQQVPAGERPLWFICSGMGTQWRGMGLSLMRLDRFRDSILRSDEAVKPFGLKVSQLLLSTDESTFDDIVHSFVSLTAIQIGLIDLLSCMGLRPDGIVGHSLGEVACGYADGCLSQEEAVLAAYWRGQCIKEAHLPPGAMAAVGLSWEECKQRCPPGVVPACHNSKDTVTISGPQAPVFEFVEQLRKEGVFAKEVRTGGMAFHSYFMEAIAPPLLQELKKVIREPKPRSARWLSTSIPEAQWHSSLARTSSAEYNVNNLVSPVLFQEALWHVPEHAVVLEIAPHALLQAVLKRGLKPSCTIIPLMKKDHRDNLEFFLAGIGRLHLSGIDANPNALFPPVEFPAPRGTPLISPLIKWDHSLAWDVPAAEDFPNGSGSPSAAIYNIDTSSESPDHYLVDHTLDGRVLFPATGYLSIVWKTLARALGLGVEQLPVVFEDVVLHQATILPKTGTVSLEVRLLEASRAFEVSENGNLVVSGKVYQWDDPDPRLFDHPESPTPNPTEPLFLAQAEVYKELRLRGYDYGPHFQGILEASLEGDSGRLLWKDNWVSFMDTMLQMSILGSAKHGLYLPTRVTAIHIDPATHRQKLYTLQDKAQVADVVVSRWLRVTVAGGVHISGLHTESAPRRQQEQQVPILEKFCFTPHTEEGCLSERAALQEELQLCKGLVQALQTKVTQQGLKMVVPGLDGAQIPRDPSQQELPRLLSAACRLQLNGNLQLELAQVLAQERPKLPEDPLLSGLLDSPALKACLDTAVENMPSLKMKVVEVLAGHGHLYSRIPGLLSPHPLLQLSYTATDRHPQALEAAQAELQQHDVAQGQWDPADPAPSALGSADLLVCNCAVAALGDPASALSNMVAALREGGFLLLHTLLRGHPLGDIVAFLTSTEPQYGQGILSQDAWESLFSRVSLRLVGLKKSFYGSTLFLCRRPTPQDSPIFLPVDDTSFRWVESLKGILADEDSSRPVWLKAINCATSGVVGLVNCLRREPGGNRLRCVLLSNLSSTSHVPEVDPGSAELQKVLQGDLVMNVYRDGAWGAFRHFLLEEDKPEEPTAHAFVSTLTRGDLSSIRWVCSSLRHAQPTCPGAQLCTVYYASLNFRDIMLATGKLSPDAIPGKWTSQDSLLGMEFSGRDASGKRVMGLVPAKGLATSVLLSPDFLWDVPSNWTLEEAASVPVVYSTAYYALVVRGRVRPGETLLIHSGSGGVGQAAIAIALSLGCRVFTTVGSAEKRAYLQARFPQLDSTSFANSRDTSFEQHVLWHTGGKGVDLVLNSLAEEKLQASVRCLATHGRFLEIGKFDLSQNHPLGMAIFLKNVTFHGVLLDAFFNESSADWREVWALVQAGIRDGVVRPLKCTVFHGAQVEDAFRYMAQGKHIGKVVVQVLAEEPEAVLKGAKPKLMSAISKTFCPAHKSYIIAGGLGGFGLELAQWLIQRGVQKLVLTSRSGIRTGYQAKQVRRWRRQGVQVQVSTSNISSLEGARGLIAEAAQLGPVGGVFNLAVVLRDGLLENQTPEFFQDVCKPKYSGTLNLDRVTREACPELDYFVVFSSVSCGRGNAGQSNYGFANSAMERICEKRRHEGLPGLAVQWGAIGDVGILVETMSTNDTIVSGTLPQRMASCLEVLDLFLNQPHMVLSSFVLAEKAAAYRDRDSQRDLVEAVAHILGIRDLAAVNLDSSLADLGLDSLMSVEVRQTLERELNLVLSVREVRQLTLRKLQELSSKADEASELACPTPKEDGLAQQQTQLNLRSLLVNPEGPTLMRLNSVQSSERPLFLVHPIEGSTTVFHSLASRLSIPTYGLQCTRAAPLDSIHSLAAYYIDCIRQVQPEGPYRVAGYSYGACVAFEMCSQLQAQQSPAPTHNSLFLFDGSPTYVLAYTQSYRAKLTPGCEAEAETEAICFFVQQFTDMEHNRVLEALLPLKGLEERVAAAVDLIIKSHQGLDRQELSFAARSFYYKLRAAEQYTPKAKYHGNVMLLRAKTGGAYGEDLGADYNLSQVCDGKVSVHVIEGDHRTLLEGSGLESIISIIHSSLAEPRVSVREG

For orientation: AC50 means the concentration giving half of the maximal activity seen. Take `Oc1ccc2c(c1)-c1ccccc1C2`: the AC50 in experiment [1] is 30.8 µM (active); in experiment [8], 10.5 µM (active); in experiment [11] it was 38.5 µM (active); in experiment [17] it was 25.1 µM (active). Besides, the compound was called inactive in [2], in [3], in experiment [4], in experiment [5], in experiment [6] and in experiment [7]. Moreover, the compound was classed as inactive in [9], in experiment [10], in experiment [12], in experiment [13], in experiment [14] and in [15]. Moreover, the call in experiment [16], in [18] and in experiment [19] was inactive.

Regarding `CC(C)CC(C)(O)C#CC(C)(O)CC(C)C` (centres undefined), the compound was called inactive in experiment [1], in experiment [3], in experiment [20], in experiment [4], in [5] and in experiment [6]. The result in [7], in experiment [9], in experiment [10], in experiment [12], in [13] and in experiment [15] was inactive. Also, the outcome in experiment [16], in experiment [17], in [18] and in experiment [19] was inactive. In addition, the AC50 in [8] is 50 µM (active); in experiment [14] it was 16.7 µM (active).

For `COC(=O)c1c(Cl)c(Cl)c(C(=O)OC)c(Cl)c1Cl`, the call in [1], in experiment [3], in experiment [4], in experiment [5], in experiment [6] and in experiment [7] was inactive. Also, the compound was classed as inactive in [10], in experiment [12], in [13], in experiment [14], in experiment [15] and in experiment [16]. Moreover, the compound was classed as inactive in experiment [17], in experiment [18] and in [19]. In experiment [8], the AC50 was 50 µM (active).

Consider `CC(C)c1cccc(C(C)C)c1N1C(=O)c2ccc(O)cc2C1=O`, for which the AC50 in experiment [1] is 86.5 µM (active); in [3] it was 82.1 µM (active); in experiment [5], 82.4 µM (active); in [7], 84.1 µM (active); in [8] it was 63.1 µM (active); in [10] it was 83.9 µM (active). Further, the AC50 in [13] is 80.4 µM (active); in [14], 23.9 µM (active); in experiment [16], 84.3 µM (active); in [17], 89.9 µM (active); in experiment [19], 50 µM (active). For the same compound, the result in experiment [20], in experiment [4], in experiment [6], in [12] and in experiment [15] was inactive.
